According to PubChem BioAssay (Tox21):
Records with an inconclusive call do not appear. Activity calls are given as the source filed them. Unless noted, the call rests on the fitted dose curve; in most records, active means well fitted curve in the direction sought with a large enough effect in the repeat runs; inconclusive means weak or mixed curves; inactive means no such curve, though single readings can be large; an effect the other way counts as inactive or inconclusive.

Legend:
[1] = qHTS assay to identify small molecule agonists of the peroxisome proliferator-activated receptor delta (PPARd) signaling pathway - cell viability counter screen (AID 743211); further: nearly all actives have a fitted effect of over 55% in size
Procedure, shortened: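 In the same wells used for beta-lactamase reporter measurement, cytotoxicity is scored by CellTiter-Glo. HEK293H PPARd-bla cells receive compound for 17 h at 37C following a 5 h settling period.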

[2] = qHTS assay to identify small molecule antagonists of the peroxisome proliferator-activated receptor delta (PPARd) signaling pathway - cell viability counter screen (AID 743213); further: nearly all actives have a fitted effect of over 50% in size
Procedure, shortened: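 Luminescence from CellTiter-Glo, added after the bla read and incubated 30 min at room temperature, gives viability of HEK293H PPARd-bla cells exposed to compounds for 17 h at 37 C with 300 nM L165041.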

[3] = qHTS assay to identify small molecule antagonists of the farnesoid-X-receptor (FXR) signaling pathway - cell viability counter screen (AID 743221; active means well fitted cell-killing curve with a large enough effect in the repeat runs, not every such curve was filed as active; further: nearly all actives have a fitted effect of over 50% in size)
Procedure, shortened: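 Here viability was scored by luminescence after CellTiter-Glo addition to wells already read for beta-lactamase. Prior treatment: compound plus CDCA (50 uM final), 16 h, 37 C, HEK 293T FXR-bla cells.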

[4] = biological target: Vitamin D3 receptor (Homo sapiens) (UniProt P11473); assay: qHTS assay to identify small molecule agonists of the vitamin D receptor (VDR) signaling pathway (AID 743222; calls by dose curve)
Sequence of Vitamin D3 receptor (Homo sapiens) (P11473 whole entry, looked up): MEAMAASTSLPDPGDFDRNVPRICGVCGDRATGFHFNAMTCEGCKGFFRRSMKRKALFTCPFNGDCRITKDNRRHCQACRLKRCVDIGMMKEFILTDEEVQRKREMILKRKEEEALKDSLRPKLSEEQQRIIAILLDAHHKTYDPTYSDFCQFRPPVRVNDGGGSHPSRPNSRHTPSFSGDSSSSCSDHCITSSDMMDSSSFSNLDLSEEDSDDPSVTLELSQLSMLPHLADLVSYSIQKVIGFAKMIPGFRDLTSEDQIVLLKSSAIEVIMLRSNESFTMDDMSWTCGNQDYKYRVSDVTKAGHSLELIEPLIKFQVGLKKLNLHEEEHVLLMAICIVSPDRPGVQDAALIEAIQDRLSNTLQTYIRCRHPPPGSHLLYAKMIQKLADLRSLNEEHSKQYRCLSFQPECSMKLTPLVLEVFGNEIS
Procedure, shortened: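 VDR-bla cells were seeded, left 4 h, treated with compounds in DMSO for 16 h, incubated 2 h at RT with B/G FRET substrate, and read for fluorescence.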

[5] = biological target: Vitamin D3 receptor (Homo sapiens) (UniProt P11473); assay: qHTS assay to identify small molecule antagonists of the vitamin D receptor (VDR) signaling pathway (AID 743223; active means well fitted inhibition curve with a large enough effect in the signal ratio in the repeat runs, not every such curve was filed as active; the % refers to the signal ratio)
Procedure, shortened: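 Inhibition of agonist-driven VDR signalling is scored in VDR-bla cells: 3 nM final 1alpha,25-dihydroxyvitamin D3 plus compound, 16 h at 37C, then beta-lactamase detection by FRET substrate fluorescence after 2 h.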

[6] = qHTS assay to identify small molecule agonists of the vitamin D receptor (VDR) signaling pathway - cell viability counter screen (AID 743224); further: series mostly up to about 63 µM; nearly all actives have a fitted effect of over 50% in size
Procedure, shortened: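 Here cell health was gauged by luminescent ATP detection (CellTiter-Glo, 30 min RT) in VDR-bla cells that had been incubated with test compounds for 16 h at 37C and 5% CO2.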

[7] = qHTS assay to identify small molecule antagonists of the vitamin D receptor (VDR) signaling pathway - cell viability counter screen (AID 743225); further: nearly all actives have a fitted effect of over 50% in size
Procedure, shortened: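 Compounds were pinned onto VDR-bla HEK 293T cells together with 1-alpha,25-dihydroxyvitamin D3 at 3 nM final. After 16 h at 37C and 5% CO2 plus the reporter readout, cell viability was measured by CellTiter-Glo luminescence (30 min, room temperature).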

[8] = qHTS assay to identify small molecule agonists of the NFkB signaling pathway (AID 1159509; active means well fitted curve in the direction sought with a large enough effect in the signal ratio in the repeat runs, not every such curve was filed as active; the % refers to the signal ratio; further: series mostly up to about 61 µM)
Procedure, shortened: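 NFkB-bla ME-180 cells with a beta-lactamase reporter under an NF-kB response element were plated overnight, treated with compounds in DMSO for 5 hr at 37 C, then loaded with FRET substrate for 1.5 hr at room temperature.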

[9] = qHTS assay to identify small molecule agonists of the NFkB signaling pathway - cell viability counter screen (AID 1159515; calls by dose curve; further: series mostly up to about 61 µM; nearly all actives have a fitted effect of over 55% in size)
Procedure, shortened: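 5 hr compound treatment of NFkB-bla ME-180 cells (2,000/well, seeded overnight beforehand), followed by reporter substrate for 1.5 hr. CellTiter-Glo added afterward; luminescence after 30 min RT.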

[10] = qHTS assay to identify small molecule agonists of the endoplasmic reticulum stress response signaling pathway (AID 1159516; active means well fitted activation curve with a large enough effect in the signal ratio in the repeat runs, not every such curve was filed as active; the % refers to the signal ratio)
Procedure, shortened: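 Reporter HeLa cells (ESRE-beta-lactamase) underwent 5 hr compound incubation at 37 C and 5% CO2 in quantitative HTS format. Detection followed 2 hr of FRET substrate loading at room temperature.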

[11] = qHTS assay to identify small molecule agonists of the endoplasmic reticulum stress response signaling pathway - cell viability counter screen (AID 1159517; calls by dose curve)
Procedure, shortened: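 Cells, HeLa ESRE-bla; density, 1,500/well; dosing, 5 hr at 37 C, 5% CO2; readout, CellTiter-Glo luminescence after 30 min RT.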

[12] = qHTS assay to identify small molecule antagonists of the retinoid-related orphan receptor gamma (ROR-gamma) signaling pathway - cell viability counter screen (AID 1159520); further: nearly all actives have a fitted effect of over 50% in size
Procedure, shortened: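 Cytotoxicity was read from cellular ATP (CellTiter-Glo luminescence) after 16 hr at 37 C with 1 uM doxycycline induction. The inducer was added 2 hr after compound transfer to Tet-on ROR gamma CHO cells.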

[13] = biological target: Nuclear receptor ROR-gamma (Homo sapiens) (UniProt P51449); assay: qHTS assay to identify small molecule antagonists of the retinoid-related orphan receptor gamma (ROR-gamma) signaling pathway (AID 1159521)
Procedure, shortened: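 Test compounds were applied to Tet-on RORγ CHO cells 2 h ahead of doxycycline hyclate (1 uM final). Luciferase reporter activity was quantified by luminescence after 16 h at 37 C and 5% CO2.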

[14] = qHTS assay to identify small molecule agonists of the AP-1 signaling pathway - cell viability counter screen (AID 1159525; calls by dose curve; further: nearly all actives have a fitted effect of over 55% in size)
Procedure, shortened: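 Luminescent ATP readout (Cell Titer Glo, 30 min RT), normalised to DMSO and tetra n-octyl ammonium bromide controls. Cells were ME-180 AP-1-bla in 0.5% dialyzed FBS Opti-MEM, with a 5 h, 37 °C compound exposure.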

[15] = qHTS assay to identify small molecule agonists of the AP-1 signaling pathway (AID 1159526; calls by dose curve)
[16] = biological target: Peroxisome proliferator-activated receptor delta (Homo sapiens) (UniProt Q03181); assay: qHTS assay to identify small molecule antagonists of the peroxisome proliferator-activated receptor delta (PPARd) signaling pathway (AID 743215; active means well fitted inhibition curve with a large enough effect in the signal ratio in the repeat runs, not every such curve was filed as active; the % refers to the signal ratio;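 further: cells stimulated with agonist L165041 at 300 nM final during compound exposure; series mostly up to about 62 µM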)
Sequence of Peroxisome proliferator-activated receptor delta (Homo sapiens) (Q03181 whole entry, looked up): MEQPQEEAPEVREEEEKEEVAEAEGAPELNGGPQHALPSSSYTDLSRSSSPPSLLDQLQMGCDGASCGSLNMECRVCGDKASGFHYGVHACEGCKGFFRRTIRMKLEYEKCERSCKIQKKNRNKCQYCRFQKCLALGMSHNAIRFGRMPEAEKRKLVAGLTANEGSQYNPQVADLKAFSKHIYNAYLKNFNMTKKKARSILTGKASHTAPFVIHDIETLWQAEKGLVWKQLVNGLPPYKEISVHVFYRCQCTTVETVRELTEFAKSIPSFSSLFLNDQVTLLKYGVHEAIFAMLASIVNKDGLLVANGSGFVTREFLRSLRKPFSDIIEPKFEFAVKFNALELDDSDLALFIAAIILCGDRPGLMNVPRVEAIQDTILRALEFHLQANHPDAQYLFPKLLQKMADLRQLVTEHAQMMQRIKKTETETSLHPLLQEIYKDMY
Procedure, shortened: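 With L165041 present at 300 nM final, compounds were incubated 17 h at 37 C on PPARd UAS-bla HEK293H cells. A FRET-based beta-lactamase substrate was then applied for 2 h at room temperature and fluorescence intensity recorded.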

[17] = biological target: Bile acid receptor (Homo sapiens) (UniProt Q96RI1); assay: qHTS assay to identify small molecule antagonists of the farnesoid-X-receptor (FXR) signaling pathway (AID 743217; active means well fitted inhibition curve with a large enough effect in the signal ratio in the repeat runs, not every such curve was filed as active; the % refers to the signal ratio)
Sequence of Bile acid receptor (Homo sapiens) (Q96RI1 whole entry, looked up): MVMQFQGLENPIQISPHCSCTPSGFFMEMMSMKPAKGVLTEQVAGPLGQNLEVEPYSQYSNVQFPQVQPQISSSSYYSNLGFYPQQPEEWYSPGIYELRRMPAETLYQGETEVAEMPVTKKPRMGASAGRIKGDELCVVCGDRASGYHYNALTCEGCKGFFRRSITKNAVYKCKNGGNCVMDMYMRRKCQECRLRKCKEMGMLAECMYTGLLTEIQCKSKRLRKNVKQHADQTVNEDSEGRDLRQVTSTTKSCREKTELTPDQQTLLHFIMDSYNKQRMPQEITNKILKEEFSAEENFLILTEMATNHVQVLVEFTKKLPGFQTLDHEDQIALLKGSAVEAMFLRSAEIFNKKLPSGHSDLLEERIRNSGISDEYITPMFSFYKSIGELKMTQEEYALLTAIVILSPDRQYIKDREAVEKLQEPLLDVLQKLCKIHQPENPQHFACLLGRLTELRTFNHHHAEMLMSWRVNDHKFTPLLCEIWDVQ
Procedure, shortened: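 In this cell-based antagonist screen, inhibition of CDCA-driven (50 uM final) UAS-beta-lactamase expression in HEK 293T cells was measured by FRET fluorescence following 16 h compound exposure at 37 °C.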

[18] = qHTS assay to identify small molecule agonists of the farnesoid-X-receptor (FXR) signaling pathway - cell viability counter screen (AID 743218); further: nearly all actives have a fitted effect of over 45% in size
Procedure, shortened: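 After 16 h at 37 C with test compounds, FXR-bla HEK 293T cells were given LiveBLAzer B/G substrate for 2 h at RT and then CellTiter-Glo; luminescence was taken after 30 min.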

[19] = biological target: Bile acid receptor (Homo sapiens) (UniProt Q96RI1); assay: qHTS assay to identify small molecule agonists of the farnesoid-X-receptor (FXR) signaling pathway (AID 743220; active means well fitted activation curve with a large enough effect in the signal ratio in the repeat runs, not every such curve was filed as active; the % refers to the signal ratio)
Procedure, shortened: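 Beta-lactamase reporter under UAS control in GeneBLAzer FXR HEK 293T cells (5000/well) measured with LiveBLAzer FRET substrate after 2 h at room temperature. Compound exposure lasted 16 h at 37C.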

[20] = biological target: Peroxisome proliferator-activated receptor delta (Homo sapiens) (UniProt Q03181); assay: qHTS assay to identify small molecule agonists of the peroxisome proliferator-activated receptor delta (PPARd) signaling pathway (AID 743212; calls by dose curve)
Procedure, shortened: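 HEK293H UAS-bla reporter cells, human PPARd system; compounds delivered in DMSO after 5 h plating, then at 37 C. Beta-lactamase FRET read, 2 h RT substrate step.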

Measured: Potency

C=C(C)C(N)=O
inactive: [1] | [2] | [3] | [4] | [5] | [6] | [7] | [8] | [9] | [10] | [11] | [12] | [13] | [14] | [15]

Cc1cccc2ccccc12
inactive: [1] | [2] | [16] | [17] | [18] | [19] | [3] | [4] | [5] | [6] | [7] | [8] | [9] | [10] | [11] | [12] | [13] | [15]

CC(C)CC(C)CC(O)CC(C)C (stereo not given)
inactive: [1] | [2] | [16] | [17] | [18] | [19] | [3] | [4] | [6] | [7] | [8] | [9] | [10] | [11] | [12] | [13] | [15]

CC(O)COc1ccccc1 (stereo not given)
inactive: [1] | [20] | [2] | [16] | [17] | [18] | [19] | [3] | [4] | [5] | [6] | [7] | [8] | [9] | [10] | [11] | [12] | [13] | [15]

NC(=O)N1c2ccccc2C=Cc2ccccc21
inactive: [1] | [20] | [2] | [16] | [18] | [3] | [6] | [7] | [8] | [9] | [10] | [11] | [12] | [13] | [15]

Nc1cccc(N)c1
inactive: [1] | [2] | [17] | [19] | [3] | [4] | [5] | [6] | [7] | [8] | [9] | [10] | [11] | [12] | [13] | [14] | [15]

CC1(C)O[C@@H]2[C@@H](CO[C@@]3(COS(N)(=O)=O)OC(C)(C)O[C@@H]23)O1
inactive: [1] | [2] | [18] | [3] | [4] | [5] | [6] | [7] | [8] | [9] | [10] | [11] | [12] | [13] | [14] | [15]

CC(=O)CCC(C)C
inactive: [1] | [2] | [16] | [17] | [18] | [19] | [3] | [6] | [7] | [8] | [9] | [10] | [11] | [12] | [13] | [15]

CN(C)C=O
inactive: [1] | [2] | [17] | [18] | [19] | [3] | [6] | [7] | [8] | [9] | [10] | [11] | [12] | [13] | [14] | [15]

OC[C@@H](O)[C@@H](O)[C@H](O)[C@H](O)CO
inactive: [1] | [2] | [18] | [3] | [4] | [5] | [6] | [7] | [8] | [9] | [10] | [11] | [12] | [13] | [14] | [15]

CCCCOC(=O)CCCCCCCCC(=O)OCCCC
inactive: [1] | [2] | [3] | [4] | [5] | [6] | [7] | [8] | [9] | [10] | [11] | [12] | [13] | [14] | [15]

COCCOCCOC
inactive: [1] | [2] | [16] | [17] | [18] | [19] | [3] | [4] | [5] | [6] | [7] | [8] | [9] | [10] | [11] | [12] | [13] | [15]

COCC(C)N (stereo not given)
inactive: [1] | [2] | [16] | [17] | [19] | [3] | [4] | [5] | [6] | [7] | [8] | [9] | [10] | [11] | [12] | [13] | [15]

COc1ccccc1NC(=O)CC(C)=O
inactive: [1] | [2] | [16] | [3] | [4] | [5] | [6] | [7] | [8] | [9] | [10] | [11] | [12] | [13] | [14] | [15]

CC(=O)Oc1ccccc1C(=O)O
inactive: [1] | [2] | [3] | [4] | [5] | [6] | [7] | [8] | [9] | [10] | [11] | [12] | [13] | [14] | [15]

Cc1ccc(O)c(-n2nc3ccccc3n2)c1
inactive: [1] | [2] | [16] | [17] | [18] | [19] | [3] | [4] | [5] | [6] | [7] | [8] | [9] | [10] | [11] | [12] | [13] | [15]

OCCCc1ccccc1
inactive: [1] | [2] | [16] | [3] | [4] | [5] | [6] | [7] | [8] | [9] | [10] | [11] | [12] | [13] | [14] | [15]
